The panel holds about 83,000 compounds, 20% with a hit somewhere; the sample as a whole holds those more often.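 Interpretation: 100, growth as untreated; towards 0, rising growth inhibition; 0, no net growth; 0 to -100, cell death. Compounds scoring below 10 were considered active.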 Values without a mark were called inactive. Activity calls are given as the source filed them.
What follows are molecules tested on NCI-H226 lung (assay: NCI-60 one-dose screen, 48 h (100 = growth as untreated, 0 = no growth, -100 = all killed)). Settings: 10 µM unless noted.
Work on `C=C(C)[C@@H]1CC[C@]2(C(=O)NCCCN(CCC#N)CCC#N)CC[C@]3(C)[C@H](CC[C@@H]4[C@@]5(C)CCC(=O)C(C)(C)[C@@H]5CC[C@]43C)[C@@H]12` yielded a growth of 94%. Molecule `O=C(CN1C(=O)S/C(=C\c2ccccc2)C1=O)Nc1ccc(C(=O)/C=C/c2cc3ccccc3nc2Cl)cc1` has a growth of 92.2%. `N#Cc1c(-c2cccs2)cc(-c2cnccn2)nc1SCC(=O)NNC(=S)Nc1ccc(F)cc1` gave a growth of 117%. In the case of `CN1CCN(c2nc(-c3cnc4ccccc4n3)cc3ccccc23)CC1`, the growth is reported as 99.9%. `Cc1cc(O)c(=O)cc2c1C[C@H]1CC(C)(C)/C=C/C[C@]3(C)Oc4cc(=O)c(O)cc(C)c4C[C@H]3C[C@H](O)[C@@]1(C)O2` gave a growth of 14.7%. `CC(C)=CCC[C@](C)(O)[C@H]1CC[C@]2(C)[C@@H]1CC[C@@H]1[C@@]3(C)CCC(NC(=O)c4ccccc4C(=O)O)C(C)(C)[C@@H]3CC[C@]12C` (some centres not stated) was tested, and the growth was 89.7%. In the case of `CN1CCN(c2ccc3c(C(N)=O)c(NC(=O)c4ccc(C(C)(C)C)cc4)sc3c2)CC1`, the growth is reported as 104%. For `COc1ccc(-c2nc(SCC(C)C)nc(N/N=C\c3cccc([N+](=O)[O-])c3)c2C#N)cc1`, the growth was 38%. Molecule `Cc1cc(F)cc(NS(=O)(=O)c2ccc(-c3cnc(C4CC4)o3)cc2)c1` has a growth of 53.8%. In the case of `C/C(=N\NC(=O)CSc1nc2sc3c(c2c(=O)n1-c1ccccc1)CCC(C)C3)c1ccc(Cl)cc1` (configuration not stated), the growth is reported as -1.29% (active). `COc1ccc(NC(=O)[C@H](C)N)cc1C(=O)Nc1cccc(-c2cc(=O)c3c(OC)c(OC)c(OC)cc3o2)c1` gave a growth of 67.2%. In the case of `CC[C@H](C)[C@H]1NC(=O)[C@@H]([C@H](O)C(C)C)NC(=O)[C@@H](C)N(C)C(=O)[C@H](C)N(C)C(=O)[C@H](CC(C)C)NC(=O)[C@H](CC(C)C)N(C)C(=O)[C@H](C)N(C)C1=O`, the growth is reported as -6.15% (active). In the case of `IP(CCCSc1n(Cc2ccc3ccccc3c2)c(-c2ccccc2)c(-c2ccccc2)[n+]1Cc1ccc2ccccc2c1)(c1ccccc1)(c1ccccc1)c1ccccc1`, the growth is reported as 78.8%. For `N/C(=N\OC(=O)CSc1nc2ccccc2s1)c1ccc(Cl)cc1`, the growth was 98%. `CC(=O)NC(C)(C)C(=O)N[C@@H](C)C(=O)NC(C)(C)C(=O)N[C@@H](C)C(=O)NC(C)(C)C(=O)N[C@@H](C)C(=O)N[C@@H](CCC(N)=O)C(=O)NC(C)(C)C(=O)N[C@H](C(=O)NC(C)(C)C(=O)NCC(=O)N[C@@H](CC(C)C)C(=O)NC(C)(C)C(=O)N1CCC[C@H]1C(=O)N[C@H](C(=O)NC(C)(C)C(=O)NC(C)(C)C(=O)N[C@@H](CCC(N)=O)C(=O)N[C@@H](CCC(N)=O)C(=O)N[C@H](CO)CC1CCCCC1)C(C)C)C(C)C` showed a growth of 35% [5 µM]. `CCOC(=O)C1=C(C)Nc2nnc(Nc3ccccc3)n2C1c1ccccc1` (configuration not stated) gave a growth of 86.7%. `COc1cc(OC)c(S(N)(=O)=O)cc1C(=O)/C=C/c1ccccc1` gave a growth of 38.8%. For `CCOC(=O)/C(F)=C/C1CC1C1CCCCC1` (configuration not stated), the growth was 104%.

What follows are molecules tested on NCI-H322M lung in the same assay as above. Settings: 10 µM unless noted.
`CC(=O)Oc1ccc(CCN2C(=O)CSC2=S)cc1` showed a growth of 99.8%. With `COc1cc(/C=N/n2cnc3oc(-c4ccccc4)cc3c2=N)cc(CN2CCOCC2)c1O` the growth was 97.5%. With `CCOC(=O)/C=c1\sc2n(c1=O)C1C(NN=2)N(CC)C(=O)N1CC` (configuration not stated) the growth was 78.9%. With `CN(C)c1ccc(/C=N/Nc2nc(N/N=C/c3ccc(N(C)C)cc3)nc(N3CCOCC3)n2)cc1` the growth was 100%. Molecule `COc1cc2oc(-c3cccc(NC(=O)c4cc(NC(=O)[C@H](C)NC(=O)OC(C)(C)C)ccc4C)c3)cc(=O)c2c(OC)c1OC` has a growth of 86.2%. `CN1CCN(Cc2ccc(NC(=O)c3cncc(C#Cc4cnc5ccc(NC6CCOCC6)nn45)c3)cc2C(F)(F)F)CC1` was tested, and the growth was -20% (active). In the case of `O=C(Nc1ccc(Cl)cc1)Nc1nc2ccc([N+](=O)[O-])cc2s1`, the growth is reported as 2.65% (active). For `CCCCCCNC(=O)Oc1ccc(/C(=C(/C)c2ccc(OC)cc2)c2ccc(OCCN3CCCC3)cc2)cc1`, the growth was 86.2%. Work on `O=c1c2ccccc2nc(COc2ccccc2)n1/N=C/C=C/c1ccccc1` yielded a growth of 93%. Molecule `CCCCCc1ccc(S(=O)(=O)N(C(C)=O)c2cccc(-c3csc(N(CCN4CCN(C)CC4)C(C)=O)n3)c2)cc1` has a growth of 61.1%. Molecule `O=C(NNc1nc2cc(F)c(F)cc2n2cccc12)c1ccncn1` has a growth of 28.9%. Molecule `O=C(CCCCCCN1CC(=O)N2[C@@H](c3cccc(Cl)c3)c3[nH]c4ccccc4c3C[C@H]2C1=O)NO` has a growth of 66.4%. In the case of `O=C(/C=C/c1cn(-c2ccccc2)nc1-c1ccc(Cl)cc1)c1cc2ccccc2oc1=O`, the growth is reported as 77.7%. Molecule `COc1cc(/C=C/C(=O)c2ccc(NC(=O)COc3cccc4cccnc34)cc2)cc(OC)c1OC` has a growth of 90.4%. In the case of `O=C(Nc1cccc(Cl)c1)Nc1nc2ccc([N+](=O)[O-])cc2s1`, the growth is reported as 8.75% (active). In the case of `O=C(NNc1nc2cc(F)cc(F)c2n2cccc12)c1ccncn1`, the growth is reported as 28.6%. In the case of `C[C@H]1[C@H](C)CC[C@]2(COC(=O)c3cccnc3)CC[C@]3(C)C(=CC[C@@H]4[C@@]5(C)CCCNC(C)(C)[C@@H]5CC[C@]43C)[C@H]12`, the growth is reported as 88.3%. `CN1CCN(c2ccc(NC(=O)Nc3ccc4c(ccn4-c4cccc(C(N)=O)n4)c3)cc2C(F)(F)F)CC1` was tested, and the growth was 58.3%. With `COc1ccc(OC)c([C@H]2c3[nH]c4ccccc4c3C[C@H]3C(=O)N(CCCCCCC(=O)NO)CC(=O)N23)c1` the growth was 93.3%. Molecule `CS(=O)c1nccc(-c2c(-c3ccc(F)c(OCc4ccccc4)c3)nc3sccn23)n1` (configuration not stated) has a growth of 73.1%. For `CC(=O)NC(C)(C)C(=O)N1CCC[C@H]1C(=O)NC(C)(C)C(=O)N[C@@H](C)C(=O)NC(C)(C)C(=O)N[C@@H](C)C(=O)N[C@@H](CCC(N)=O)C(=O)NC(C)(C)C(=O)N[C@H](C(=O)NC(C)(C)C(=O)NCC(=O)N[C@@H](CC(C)C)C(=O)NC(C)(C)C(=O)N1CCC[C@H]1C(=O)N[C@H](C(=O)NC(C)(C)C(=O)NC(C)(C)C(=O)N[C@@H](CCC(N)=O)C(=O)N[C@@H](CCC(N)=O)C(=O)N[C@H](CO)Cc1ccccc1)C(C)C)C(C)C`, the growth was 97.3% [4.25 µM]. Work on `C=C(C)[C@@H]1CC[C@]2(C(=O)NCCCN(CCC#N)CCC#N)CC[C@]3(C)[C@H](CC[C@@H]4[C@@]5(C)CCC(=O)C(C)(C)[C@@H]5CC[C@]43C)[C@@H]12` yielded a growth of 103%. `O=C(CN1C(=O)S/C(=C\c2ccccc2)C1=O)Nc1ccc(C(=O)/C=C/c2cc3ccccc3nc2Cl)cc1` showed a growth of 92.2%. Work on `N#Cc1c(-c2cccs2)cc(-c2cnccn2)nc1SCC(=O)NNC(=S)Nc1ccc(F)cc1` yielded a growth of 97.3%. `CN1CCN(c2nc(-c3cnc4ccccc4n3)cc3ccccc23)CC1` showed a growth of 96.7%. In the case of `Cc1cc(O)c(=O)cc2c1C[C@H]1CC(C)(C)/C=C/C[C@]3(C)Oc4cc(=O)c(O)cc(C)c4C[C@H]3C[C@H](O)[C@@]1(C)O2`, the growth is reported as 16%. Work on `CC(C)=CCC[C@](C)(O)[C@H]1CC[C@]2(C)[C@@H]1CC[C@@H]1[C@@]3(C)CCC(NC(=O)c4ccccc4C(=O)O)C(C)(C)[C@@H]3CC[C@]12C` (some centres not stated) yielded a growth of 104%. `CN1CCN(c2ccc3c(C(N)=O)c(NC(=O)c4ccc(C(C)(C)C)cc4)sc3c2)CC1` gave a growth of 94.7%. Work on `COc1ccc(-c2nc(SCC(C)C)nc(N/N=C\c3cccc([N+](=O)[O-])c3)c2C#N)cc1` yielded a growth of 38.3%. `Cc1cc(F)cc(NS(=O)(=O)c2ccc(-c3cnc(C4CC4)o3)cc2)c1` showed a growth of 46.9%. `C/C(=N\NC(=O)CSc1nc2sc3c(c2c(=O)n1-c1ccccc1)CCC(C)C3)c1ccc(Cl)cc1` (configuration not stated) gave a growth of 51.3%. For `COc1ccc(NC(=O)[C@H](C)N)cc1C(=O)Nc1cccc(-c2cc(=O)c3c(OC)c(OC)c(OC)cc3o2)c1`, the growth was 67.7%. For `CC[C@H](C)[C@H]1NC(=O)[C@@H]([C@H](O)C(C)C)NC(=O)[C@@H](C)N(C)C(=O)[C@H](C)N(C)C(=O)[C@H](CC(C)C)NC(=O)[C@H](CC(C)C)N(C)C(=O)[C@H](C)N(C)C1=O`, the growth was 5.75% (active). `IP(CCCSc1n(Cc2ccc3ccccc3c2)c(-c2ccccc2)c(-c2ccccc2)[n+]1Cc1ccc2ccccc2c1)(c1ccccc1)(c1ccccc1)c1ccccc1` was tested, and the growth was 63.5%. For `N/C(=N\OC(=O)CSc1nc2ccccc2s1)c1ccc(Cl)cc1`, the growth was 101%. For `CC(=O)NC(C)(C)C(=O)N[C@@H](C)C(=O)NC(C)(C)C(=O)N[C@@H](C)C(=O)NC(C)(C)C(=O)N[C@@H](C)C(=O)N[C@@H](CCC(N)=O)C(=O)NC(C)(C)C(=O)N[C@H](C(=O)NC(C)(C)C(=O)NCC(=O)N[C@@H](CC(C)C)C(=O)NC(C)(C)C(=O)N1CCC[C@H]1C(=O)N[C@H](C(=O)NC(C)(C)C(=O)NC(C)(C)C(=O)N[C@@H](CCC(N)=O)C(=O)N[C@@H](CCC(N)=O)C(=O)N[C@H](CO)CC1CCCCC1)C(C)C)C(C)C`, the growth was 94.2% [5 µM]. `CCOC(=O)C1=C(C)Nc2nnc(Nc3ccccc3)n2C1c1ccccc1` (configuration not stated) showed a growth of 91.2%. Molecule `COc1cc(OC)c(S(N)(=O)=O)cc1C(=O)/C=C/c1ccccc1` has a growth of 64.6%. Molecule `CCOC(=O)/C(F)=C/C1CC1C1CCCCC1` (configuration not stated) has a growth of 105%.

From PubChem BioAssay (NCI)
